According to PubChem BioAssay AID588342 (National Center for Advancing Translational Sciences (NCATS), 2011):
In all, about 360,000 compounds went through this assay and about 25,000 (6.9%) were called active. About 9% were inconclusive and are not listed. The list comes from a sample in which actives are over-represented; it also holds similar structures and randomly drawn compounds. Where a call stands in place of a potency, no number is given. A number with no mark means an inactive call. The call rests on the fitted dose curve; in most records, active means well fitted inhibition curve with a large enough effect; inconclusive means small, poorly fitted or top-dose-only effect; inactive means flat fitted curve, though single readings scatter.

biological target: Luciferin 4-monooxygenase (Photinus pyralis) (UniProt P08659); assay: qHTS profiling assay for firefly luciferase inhibitor/activator using purifed enzyme and Km concentrations of substrates (counterscreen for miR-21 project); conditions: purified FLuc, luminescence inhibition; series mostly up to 57.5 µM; further: nearly all actives have a fitted effect of over 55% in size
From the text: MLPCN Grant: 1 R21 NS059478-01 (miR-21 grant) Assay Provider: NCGC NCGC Assay Overview: Firefly (Photinus pyralis) luciferase is one of the most commonly used transcriptional reporters for a number of reasons. It is considered one of the more dynamically responsive reporters -that is, responsive to changes in reporter transcription - as it requires no post-translational modifications and is enzymatically active directly after protein synthesis (Wood, 1998). Additionally, the half-life of the luciferase protein is short relative to other reporter-gene products (Wood, 1995). Whereas reporters with long half-lives potentially allow for increased signal due to accumulation of reporter-gene product, once accumulated in the cell, dynamic changes in reporter-gene expression may be difficult to detect(Fan and Wood, 2007; Almond et al., 2004). It has been shown that wild-type P. pyralis luciferase has a half-life of approximately […] hours in mammalian cells (Thompson et al., 1991). Firefly luciferase reporter-gene assays are also generally considered one of the most sensitive assay types (Wood, 1995; Wood, 1998). Although light produced in a bioluminescence reaction is of lower intensity than that produced during fluorescence emission, this is offset by little to no background light inherent to luminescent assays. Thus the luciferase reporter can be expressed at much lower levels than fluorescent proteins while still providing robust signal. # However, it was initially observed, in 1991, by Thompson et al., that compounds that resemble the substrates of firefly luciferase (FLuc) can act as competitive inhibitors of the enzyme, and that these compounds, upon interaction with luciferase in the cell, can actually stabilize the protein and increase its half-life. Accumulated intracellular FLuc protein can be measured as an increase in luminescence signal, upon addition of detection reagents (which contain high concentrations of FLuc substrates) commonly used in high-throughput screening. In cell-based reporter gene assays that use FLuc as the reporter gene to quantitate the potential influence of a given compound against the target biology, this apparent increase in luminescence can mistakenly be interpreted as identification of a compound that is active against the target of interest. This is the case for the miR-21 FLuc reporter gene assay used to identify inhibitors of the miR-21 pathway (PubChem AID 2289) - compounds of interest will inhibit miR-21 biogenesis/expression or activity, and are identified by causing an increase in luminescence, due to increased FLuc translation. However, FLuc inhibitory compounds that stabilize the FLuc protein will give an identical read-out, making it difficult to distinguish compounds that are active against the target from those active against FLuc. Previous profiling work to determine the prevalence of compounds that affect FLuc enzymatic activity (PubChem AID 411) identified that ~3% of the MLSMR library (then at ~72K) inhibited FLuc. […] Since the MLSMR had grown to ~350K compounds, and since it was expected that a significant percentage of compounds found active in the miR-21 FLuc assay would be FLuc inhibitors, the library was screened for activity against FLuc using a biochemical assay of purified FLuc and KM concentrations of FLuc substrates (D-luciferin and ATP).
NCGC Assay Protocol Summary: Reagents: 50mM Tris acetate, pH 7.5; 10mM Mg acetate; 10uM D-luciferin (Sigma #L9504); 10uM ATP; 0.01% Tween-20; 0.05% BSA; 10nM P. pyralis luciferase (Sigma #L9506) Control compounds used were two known firefly luciferase inhibitors (compounds (2) and (5) in Auld et al., 2010), and DMSO. […]

Luciferin 4-monooxygenase (Photinus pyralis), sequence (P08659 whole entry, looked up): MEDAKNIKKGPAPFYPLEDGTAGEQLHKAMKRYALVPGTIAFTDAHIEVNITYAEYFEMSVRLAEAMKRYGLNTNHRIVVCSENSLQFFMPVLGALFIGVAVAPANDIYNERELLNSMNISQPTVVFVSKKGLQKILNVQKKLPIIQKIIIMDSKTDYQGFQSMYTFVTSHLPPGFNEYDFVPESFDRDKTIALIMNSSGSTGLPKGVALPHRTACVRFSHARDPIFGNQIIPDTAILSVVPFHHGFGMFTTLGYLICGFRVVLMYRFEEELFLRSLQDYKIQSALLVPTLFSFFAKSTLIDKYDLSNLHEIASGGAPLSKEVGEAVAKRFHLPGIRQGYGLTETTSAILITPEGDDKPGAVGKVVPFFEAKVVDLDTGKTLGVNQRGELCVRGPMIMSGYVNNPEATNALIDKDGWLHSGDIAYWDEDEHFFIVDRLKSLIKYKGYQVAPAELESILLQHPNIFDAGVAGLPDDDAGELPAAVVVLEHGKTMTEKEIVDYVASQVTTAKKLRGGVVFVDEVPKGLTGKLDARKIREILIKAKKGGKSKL

SMILES	Potency	activity change, negative = inhibition
COc1ccc(C(=O)C2CCCN(C(=O)c3cc(C)on3)C2)cc1F (configuration not stated)	inactive	
CCc1nc2onc(C)c2c(=O)n1CC(=O)O	inactive	
Cc1nn(C)cc1/C=N/NC(=O)c1sc2ccccc2c1Cl	26.9 µM (active)	
Cc1ccnc(NC(=O)CCNS(=O)(=O)c2ccc(C)c(C)c2)c1	4.78 µM (active)	
COc1ccc(C)cc1NC(=O)CCCN1C(=O)NC(C)(C)C1=O	inactive	
CCN(CC)c1ccc(C(=O)N/N=C/c2ccc(N3CCOCC3)cc2)cc1	inactive	
Cc1cnc(C(=O)OCC(=O)N2CCc3ccccc32)cn1	inactive	
CC(=O)c1cc(-c2ccccc2)n(CC(=O)NC2CCCCC2)c1C	inactive	
O=C(Nc1ccc(C(=O)O)c(O)c1)c1ccccc1	15.1 µM (active)	
O=C(NC(=O)N1CCOCC1)c1ccccc1	inactive	
CN1CCN(CCNC(=O)Nc2ccccc2[N+](=O)[O-])CC1	inactive	
Cc1cc(Nc2ccc(Cl)cc2)nc(N2CCOCC2)n1	inactive	
CCOc1ccc(NC(=O)CCC(=O)N/N=C/c2ccc([N+](=O)[O-])s2)cc1	inactive	
COC(=O)c1ccc(NC(=O)c2cnn(-c3ccc(Cl)cc3)c2C2CCN(C(=O)OC(C)(C)C)CC2)cc1	inactive	
CCOC(=O)c1nc(Nc2ccc(C(=O)OC)cc2)c2ccccc2n1	inactive	
O=C(/C=C/c1ccco1)NC(=S)Nc1ccccc1Br	inactive	
COc1ccc(C2=NN(c3nc4ccccc4s3)C(=O)C2)cc1	9.53 µM (active)	
COc1cc(CN(C(=O)c2ccccc2Br)c2ccccn2)cc(OC)c1OC	inactive	
O=C(CNC(=O)c1ccc(Br)o1)Nc1ccccc1	inactive	

SMILES	Potency	activity change, negative = inhibition
COCCN(Cc1ccco1)C(=O)Cn1ncc2c([nH]c3ccccc32)c1=O	inactive	
CCOc1ccc(NC(=O)c2cc(C)nc3ccccc23)cc1	inactive	
O=C(c1ccc2ccccc2n1)N1CCN(c2ccccc2Cl)CC1	16.9 µM (active)	
Cc1ccccc1NC(=O)Cn1c(=O)n(CC2CCC(C(=O)NCCc3ccccc3)CC2)c(=O)c2ccccc21 (configuration not stated)	inactive	
Cc1occc1C(=O)Nc1cccc(Cn2cccn2)c1	inactive	
Cc1ccc(C)c(NC(=O)CN(C)C(=O)c2ccc3ncsc3c2)c1	inactive	
COc1cccc(C2=CC(=O)C[C@H](c3ccc(F)cc3)C2)c1OC	inactive	
COC(=O)CNC(=O)c1cc(-c2ccncc2)nc2ccccc12	inactive	
CCn1c2c(c(=O)n3ncc(C(=O)N4CCN(c5ccccc5)CC4)c13)CN(Cc1ccc(OC)cc1)CC2	inactive	
COc1cc(NC(=O)c2cc(C3CC3)nc3c2c(C)nn3-c2ccccc2)cc(OC)c1	inactive	
COc1cc(OC)cc(C(=O)NNC(=O)CCOc2ccccc2OC)c1	inactive	
Brc1ccccc1C1N=C(c2ccccc2)NO1 (configuration not stated)	19 µM (active)	
Cc1ccc(S(=O)(=O)N2CCN(C(=O)COC(=O)c3c(C)noc3C)CC2)c(C)c1	inactive	
Cc1ccc(-c2noc(CSc3nnnn3-c3ccccc3)n2)cc1	inactive	
Cc1ccc(CN2CCCOCCS2(=O)=O)cc1	inactive	
O=S(=O)(NCc1ccc(Cl)cc1Cl)c1cccs1	inactive	
CCOc1ccc(NC(=S)N2CCCCCC2)cc1	inactive	
CSc1nc2ccc(NC(=O)c3c(F)cccc3F)cc2s1	19 µM (active)	
Cc1ccc(OCC(=O)Nc2ccc(N3CCN(C(=O)c4ccco4)CC3)cc2)c(C)c1	inactive	

SMILES	Potency	activity change, negative = inhibition
Cc1cc(C(=O)O)ccc1[N+](=O)[O-]	inactive	
CCOc1ccc(C(=O)c2cn(Cc3ccc(F)cc3)c3ccc(F)cc3c2=O)cc1	inactive	
CCC(C)N(C(=O)CSc1nnnn1-c1ccccc1OC)C1CCS(=O)(=O)C1 (configuration not stated)	inactive	
COc1cc(NS(=O)(=O)c2cccs2)cc(OC)c1	inactive	
Cc1nn(-c2ccccc2)c(Cl)c1/C=N/NC(=O)c1nn(C)cc1[N+](=O)[O-]	10.7 µM (active)	
COc1ccc2oc(=O)c(C(=O)N3CCCC3)cc2c1	inactive	
CCSc1nnc(NC(=O)c2ccc(C)cc2)s1	2.69 µM (active)	
Cc1ccc(C(=O)Nc2nnc(-c3ccncc3)s2)o1		-0.508% [at 2.3 µM]
CCCCCCn1cc(C(=O)O)c(=O)c2cc(F)c(N3CCCCC3)cc21	inactive	
COc1cc(NC(=O)CN(C)S(=O)(=O)c2ccc3nc(C)sc3c2)cc(OC)c1	inactive	
Oc1ccc(N=Cc2c(O)ccc3ccccc23)cc1	16.9 µM (active)	
Cc1cc(C)cc(NC(=O)C2CCCN2S(=O)(=O)c2cccc3cccnc23)c1 (configuration not stated)	inactive	
CCC1(CC)NC(=O)N(Cc2nc3ccccc3s2)C1=O	inactive	
O=C(c1ccc2c(c1)N(Cc1ccccc1)C(=O)c1ccccc1S2(=O)=O)N1CCCC1	inactive	
O=[N+]([O-])c1ccc2nc(-c3ccccn3)[nH]c2c1	12 µM (active)	
CCc1nnc(NC(=O)c2nc3nccc(C)n3n2)s1	inactive	
O=C(Nc1ccccc1C(=O)N1CCCCC1)c1ccco1	inactive	
C/C(=N\O)C1(C)N(O)C(C)(C)C(c2ccc(Br)cc2)=[N+]1[O-] (configuration not stated)	inactive	
COc1ccc(C(=O)Nc2ccc(C3(C#N)CCCC3)cc2)cc1OC	10.7 µM (active)	
